Assay results as given in ChEMBL document CHEMBL1157539, “Thousands of chemical starting points for antimalarial lead identification” (Nature, 2010).

Tests used:
Type in all cases: functional
Plasmodium falciparum [1] = assay: GSK_TCMDC: Inhibition of Plasmodium falciparum 3D7 in whole red blood cells, using parasite LDH activity as an index of growth. Test compounds present at 2uM
Plasmodium falciparum [2] = assay: GSK_TCMDC: Inhibition of Plasmodium falciparum Dd2 in whole red blood cells, using parasite LDH activity as an index of growth. Test compounds present at 2uM
HepG2 = assay: GSK_TCMDC: Percent inhibition of human HepG2 cell line. Test compounds present at 10uM.

SMILES | Inhibition (Plasmodium falciparum [1]) [%] | Inhibition (Plasmodium falciparum [2]) [%] | Inhibition (HepG2) [%]
CN1CCN(CCCN(Cc2ccc(-c3cccc(CNCc4ccc5c(c4)OCO5)c3)cc2)C(=O)NC2CCCCC2)CC1.O=C(O)C(F)(F)F | 95 | 92 | 31
CS(=O)(=O)Nc1cccc(-c2cnc3[nH]cc(-c4ccc(CCC(=O)O)cc4)c3c2)c1 | 98 | 78 | 7
COc1cc2c(c(OC)c1[N+](=O)[O-])C=CC1(O2)N(C)c2ccc([N+](=O)[O-])cc2C1(C)C (stereo unspecified) | 92 | 89 | 0
COc1ccc(-c2cnc3[nH]cc(-c4ccc(C(=O)O)c(C)c4)c3c2)cn1.O=C(O)C(F)(F)F | 99 | 99 | 23
Cn1c2c(c3ccccc31)CN(CCC1(c3ccc(Cl)c(Cl)c3)CN(C(=O)Cc3ccccc3)CCO1)CC2 (stereo unspecified) | 95 | 91 | 22
COc1cc(C(=O)Nc2cccc(-c3cn4ccc(C)cc4n3)c2)cc(OC)c1OC | 97 | 83 | 0
CCc1cn2c3c(cc(C(=O)N[C@@H](Cc4cccc(F)c4)[C@H](O)CNC4CCCCC4)cc13)N(C)S(=O)(=O)CC2.O=CO | 99 | 99 | 5
O=C(Nc1cccc(Oc2ccccc2)c1)N[C@H]1CCN(Cc2ccc(OCCCN3CCCCC3)cc2)C1 | 100 | 70 | 94
CCCCNCc1ccc(-c2nc(CN(Cc3ccc(Cl)c(Cl)c3)S(=O)(=O)c3ccc(NC(C)=O)cc3)cs2)cc1.O=C(O)C(F)(F)F | 96 | 20 | 30
CC(C)Cc1cn(-c2nc(-c3nc4ccccc4[nH]3)cs2)c2ccncc12.Cl | 100 | 99 | 34
CCOc1ccc2[nH]c(C)cc(=NN=Cc3cccnc3)c2c1 | 100 | 100 | 18
O=C(c1ccc(-c2ccc(-c3nc4ccccc4[nH]3)s2)cc1)N1CCCCC1CN1CCC(O)C1 (stereo unspecified) | 84 | 55 | 18
CC(C)(CNC(=O)[C@@H]1CCCN(CCOc2ccc(F)c(F)c2)C1)c1nc(-c2ccc(Cl)c(O)c2)c(-c2ccncc2)[nH]1.Cl | 100 | 77 | 72
O=C1NC(=O)C(c2cccc(NC(=O)c3ccncc3)c2)=C1c1ccccc1 | 100 | 0 | 5
CC(=O)c1ccc(NC(=O)Nc2ccc(N(C)c3ccnc(Nc4cccc(CS(C)(=O)=O)c4)n3)cc2)cc1 | 100 | 98 | 86
Cc1cc(C2CCN(CCCCNC(=O)c3ccc(-c4ccc(C#N)cc4)cc3)CC2)c(C)cc1OCCO | 96 | 68 | 20
COc1cccc2cc(C(=O)N[C@@H](CC(C)C)C(=O)N[C@H](/C=N/NC(=O)c3ccccc3)Cc3c[nH]cn3)oc12 | 99 | 90 | 3
O=C(O)C(F)(F)F.c1cc(CN2CCC(CCN3CCCCC3)CC2)cc(-c2cccc(-c3nc4ccccc4[nH]3)c2)c1 | 100 | 100 | 95
Cc1c(CNCCCNc2nc3ccncc3[nH]2)sc(Br)c1Br.Cl | 87 | 1 | 0
COc1cccc(Nc2nc(C)cc(NCc3ccc(-n4ccnc4)cc3)n2)c1 | 100 | 99 | 0
Cc1cc(NC2CCN(CC3CCCCC3)C2)nc(Nc2ccc(Br)cc2)n1 (stereo unspecified) | 100 | 83 | 22
CCN(CC)CCCC(C)Nc1ccnc2ccc(OC)cc12.Cl.O (stereo unspecified) | 100 | 0 | 7
CN(C)Cc1cccc(-c2ccc(NC(=O)c3ccc4c(=O)n(C5CCCCC5)cnc4c3)cc2)c1 | 96 | 53 | 92
O=C(O)C(F)(F)F.c1cc(-c2ccc(CNCc3ccsc3)cc2)cc(-c2nc3ccccc3[nH]2)c1 | 100 | 82 | 46
CC(C)Oc1cc2c(cc1NS(=O)(=O)c1ccc(-c3ccc(Cl)s3)cc1F)CCN(C)CC2.Cl | 99 | 1 | 23
CCOC(=O)c1c(-c2ccccc2)nc2c(sc3ccccc32)c1O | 97 | 65 | 2
Cc1ccc(NC(=O)C(C)Sc2nnc(-c3ccccc3Br)[nH]2)cc1 (stereo unspecified) | 89 | 90 | 2
